Laboratory results taken from PubChem BioAssay (Tox21).
“And” between values parts separate entries of the source, which are not always exact repeats. Equal entries are not always repeated. Results filed as inconclusive are left out. The source made the active and inactive calls. Calls follow the shape of the dose curve; as a rule, active = well fitted curve in the direction sought with a large enough effect in the repeat runs; inconclusive = weak or mixed curves; inactive = no such curve, though single readings can be large; an effect the other way counts as inactive or inconclusive.

Columns and labels:
[1] = A CellTox Green Cytotoxicity Assay to monitor cytotoxicity in HepG2 cells - 0 hour (AID 1224882); details: CellTox Green fluorescence; series mostly up to 76.8 µM; also: nearly all actives have a fitted effect of over 35% in size
Outline: (§1)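 Cells and non-lytic dye reagent are dispensed together (600 HepG2 cells/well) and incubated 5 h before DMSO compound transfer. Kinetic fluorescence is then recorded in the same wells during 40 h at 37 C.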

[2] = A CellTox Green Cytotoxicity Assay to monitor cytotoxicity in HepG2 cells - 32 hour (AID 1224883); details: CellTox Green fluorescence; series mostly up to 76.8 µM; also: nearly all actives have a fitted effect of over 50% in size; also: potency is read from the fitted curve at half-maximal effect
Outline: as §1

[3] = A CellTox Green Cytotoxicity Assay to monitor cytotoxicity in HEK293 cells - 8 hour (AID 1224884); details: CellTox Green fluorescence; series mostly up to 76.8 µM; also: nearly all actives have a fitted effect of over 35% in size; also: potency is read from the fitted curve at half-maximal effect
Outline: (§2)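 Cells (HEK293, 600/well) and dye reagent are dispensed together. After 5 h at 37 C, 23 nL compound is pinned in. Plates stay at 37 C for 40 h with fluorescence read at 0h, 8h, 16h, 24h, 32h and 40h.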

[4] = qHTS RealTime-Glo MT Cell Viability Assay in HepG2 cells - 16 hour (AID 1224885); details: RealTime-Glo luminescence; series mostly up to 76.8 µM; also: nearly all actives have a fitted effect of over 50% in size; also: potency is read from the fitted curve at half-maximal effect
Outline: (§3)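 Tox21 10K library screened in qHTS format on HepG2 cells carrying RealTime-Glo reagents. Compounds were added after a 5 h preincubation, and the luminescent signal from continuous culture was measured repeatedly during 40 h treatment.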

[5] = A CellTox Green Cytotoxicity Assay to monitor cytotoxicity in HEK293 cells - 16 hour (AID 1224888); details: CellTox Green fluorescence; series mostly up to 76.8 µM; also: nearly all actives have a fitted effect of over 35% in size; also: potency is read from the fitted curve at half-maximal effect
Outline: as §2

[6] = qHTS RealTime-Glo MT Cell Viability Assay in HepG2 cells - 0 hour (AID 1224889); details: RealTime-Glo luminescence; series mostly up to 76.8 µM; also: nearly all actives have a fitted effect of over 50% in size
Outline: as §3

[7] = qHTS RealTime-Glo MT Cell Viability Assay in HEK293 cells - 24 hour (AID 1224886); details: RealTime-Glo luminescence; series mostly up to 76.8 µM; also: nearly all actives have a fitted effect of over 50% in size; also: potency is read from the fitted curve at half-maximal effect; as to activity change, negative = cytotoxicity: top concentration of the series differs between compounds
Outline: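 Luminescence generated by NanoLuc from substrate produced by living HEK293 cells served as the viability signal. Each value reflects the reading at its stated time point during continuous 40 h compound exposure at 37 C.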

[8] = A CellTox Green Cytotoxicity Assay to monitor cytotoxicity in HepG2 cells - 8 hour (AID 1224890); details: CellTox Green fluorescence; series mostly up to 76.8 µM; also: nearly all actives have a fitted effect of over 45% in size; also: potency is read from the fitted curve at half-maximal effect
Outline: as §1

[9] = qHTS RealTime-Glo MT Cell Viability Assay in HEK293 cells - 8 hour (AID 1224887); details: RealTime-Glo luminescence; series mostly up to 76.8 µM; also: nearly all actives have a fitted effect of over 50% in size; also: potency is read from the fitted curve at half-maximal effect; as to activity change, negative = cytotoxicity: top concentration of the series differs between compounds
Outline: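 Real-time viability in HEK293: signal arises when living cells convert a prosubstrate for NanoLuc in the medium, so luminescence tracks viable cell number. Compound (23 nL, DMSO) added 5 h post-seeding; kinetic reads at 0–40 h, 37 C.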

[10] = qHTS assay to identify small molecule antagonists of the estrogen receptor alpha (ER-alpha) signaling pathway using the BG1 cell line in the presence of 0.1 nM 17-beta-estradiol - cell viability counter screen (AID 1259241); details: VM7Luc4E2 (BG1) viability, CellTiter-Fluor protease, 22 h, 0.1 nM estradiol agonist added; series mostly up to 92.4 µM; also: nearly all actives have a fitted effect of over 40% in size; also: potency is read from the fitted curve at half-maximal effect
Outline: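 In this screen, hormone-deprived VM7Luc4E2 cells were seeded at 4,000 per well, dosed with compound and 0.1 nM estradiol final, and incubated 22 hr at 37C and 5% CO2; fluorogenic live-cell protease signal reported viability.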
% is scaled to controls: 0 for no effect and ±100 for the full control effect.

CCCC[P+](C)(CCCC)CCCC
inactive: Potency [1] | Potency [2] | Potency [3] | Potency [4] | Potency [5] | Potency [6]

C#CC1(O)CC[C@H]2[C@@H]3CCC4=CCCC[C@@H]4[C@H]3CC[C@@]21C (stereo not given in full)
active: Potency [2] 34.7 µM and 19 µM | Potency [3] 17.4 µM and 23.9 µM | Potency [4] 23.9 µM | Potency [7] 17.4 µM and 16.9 µM | Potency [5] 24.5 µM and 21.3 µM | Potency [8] 24.5 µM and 21.3 µM
inactive: Potency [1] | Potency [6]

c1ccc(SSc2ccccc2)cc1
inactive: Potency [1] | Potency [2] | Potency [3] | Potency [4] | Potency [7] | Potency [9] | Potency [5] | Potency [6] | Potency [8] | Potency [10]

CCCCCCCCCCC[C@@H](C[C@@H]1OC(=O)[C@H]1CCCCCC)OC(=O)[C@H](CC(C)C)NC=O
inactive: Potency [1] | Potency [3] | Potency [4] | Potency [5] | Potency [6] | Potency [8] | Potency [10]
active: Potency [2] 16.9 µM | Potency [7] 8.49 µM

Nc1ccc(Oc2ccc(Cl)cc2)cc1
inactive: Potency [1] | Potency [2] | Potency [3] | Potency [4] | Potency [5] | Potency [6] | Potency [8] | Potency [10]
active: Potency [7] 24 µM

CCCCC(CC)CN1CN(CC(CC)CCCC)CC(C)(N)C1 (stereo not given)
active: Potency [2] 19 µM | Potency [3] 15.1 µM | Potency [4] 19 µM | Potency [7] 8.49 µM | Potency [9] 10.7 µM | Potency [5] 13.4 µM | Potency [8] 21.3 µM
inactive: Potency [1]

CCN(CC)c1ccc2c(-c3ccc(S(=O)(=O)O)cc3S(=O)(=O)[O-])c3ccc(=[N+](CC)CC)cc-3oc2c1
active: Potency [10] 12.6 µM
inactive: Potency [1] | Potency [2] | Potency [3] | Potency [4] | Potency [7] | Potency [9] | Potency [5] | Potency [6]

CN1CCC[C@@H]1CCO[C@](C)(c1ccccc1)c1ccc(Cl)cc1
inactive: Potency [1] | Potency [3] | Potency [9]
active: Potency [2] 21.3 µM | Potency [7] 10.7 µM | Potency [5] 23.9 µM

Cc1ccc(C)cc1
inactive: Potency [1] | Potency [2] | Potency [3] | Potency [4] | Potency [7] | Potency [9] | Potency [5] | Potency [6] | Potency [8] | Potency [10]

Cc1cc(C(C#N)c2ccc(Cl)cc2)c(Cl)cc1NC(=O)c1cc(I)cc(I)c1O (stereo not given)
inactive: Potency [1] | Potency [2] | Potency [3] | Potency [4] | Potency [7] | Potency [9] | Potency [5] | Potency [6] | Potency [10]

Cc1c(C)c2c(c(C)c1OC(=O)c1cccnc1)CC[C@@](C)(CCC[C@H](C)CCC[C@H](C)CCCC(C)C)O2
inactive: Potency [1] | Potency [2] | Potency [3] | Potency [4] | Potency [7] | Potency [9] | Potency [5] | Potency [6] | Potency [8] | Potency [10]

O=C(O)[C@H](O)[C@@H](O)[C@H](O[C@@H]1O[C@H](CO)[C@H](O)[C@H](O)[C@H]1O)[C@H](O)CO
inactive: Potency [1] | Potency [2] | Potency [3] | Potency [4] | Potency [7] | Potency [9] | Potency [5] | Potency [6] | Potency [8] | Potency [10]

C#C[C@]1(OC(C)=O)CC[C@H]2[C@@H]3CCC4=C/C(=N/O)CC[C@@H]4[C@H]3CC[C@@]21CC
active: Potency [7] 23.9 µM | Potency [9] 21.3 µM
inactive: Potency [1] | Potency [2] | Potency [3] | Potency [5] | Potency [6] | Potency [8]

O=[N+]([O-])c1ccc(O)cc1C(F)(F)F
inactive: Potency [1] | Potency [2] | Potency [3] | Potency [4] | Potency [9] | Potency [5] | Potency [6] | Potency [8]
active: Potency [10] 48.6 µM

CCN(CCN)c1cccc(C)c1
inactive: Potency [1] | Potency [2] | Potency [3] | Potency [4] | Potency [7] | Potency [5] | Potency [6] | Potency [8] | Potency [10]

COc1ccc(-c2coc3cc(O)ccc3c2=O)cc1
inactive: Potency [1] | Potency [2] | Potency [3] | Potency [4] | Potency [7] | Potency [9] | Potency [6] | Potency [8] | Potency [10]

O=C(/C=C/c1ccc(O)c(O)c1)O[C@@H](C(=O)O)[C@@H](OC(=O)/C=C/c1ccc(O)c(O)c1)C(=O)O
inactive: Potency [1] | Potency [2] | Potency [3] | Potency [4] | Potency [7] | Potency [5] | Potency [6] | Potency [8] | Potency [10]

CCCCC/C=C\C/C=C\CCCCCCCC(=O)O
inactive: Potency [1] | Potency [2] | Potency [3] | Potency [4] | Potency [7] | Potency [9] | Potency [5] | Potency [6] | Potency [10]

CCC(=O)C(=O)CC
inactive: Potency [1] | Potency [2] | Potency [3] | Potency [4] | Potency [5] | Potency [6] | Potency [8]

C=Cc1cccc(C)c1
inactive: Potency [1] | Potency [2] | Potency [3] | Potency [4] | Potency [7] | Potency [5] | Potency [6] | Potency [8] | Potency [10]

CCCCC(CC)COC(=O)CCCCC(=O)OCc1ccccc1 (stereo not given)
inactive: Potency [1] | Potency [2] | Potency [3] | Potency [4] | Potency [7] | Potency [5] | Potency [6] | Potency [8] | Potency [10]

C[C@H]1NCc2cc(-c3ccc4c(=O)c(C(=O)O)cn(C5CC5)c4c3OC(F)F)ccc21
inactive: cytotoxicity [1] -0.836% [at 15.8 µM] | cytotoxicity increase [2] -4.67% [at 15.8 µM] | cytotoxicity increase [3] -4.13% [at 15.8 µM] | activity change, negative = cytotoxic [4] -14.5% [at 15.8 µM] | activity change, negative = cytotoxicity [7] -3.25% [at 15.8 µM] | activity change [5] -0.109% [at 15.8 µM, stronger effect = higher value] | activity change, negative = cytotoxicity [6] -7.36% [at 15.8 µM] | cytotoxicity increase [8] 1.89% [at 15.8 µM]
